Data taken from PubChem BioAssay (EPA / NIEHS).
Where “and” joins values, the source holds several entries; their conditions need not be identical. Equal values may be shown once. Inconclusive results are not listed. Some structures have more than one record in an assay (separate samples or runs), and their calls can disagree. Calls of active or inactive are those of the source. The calls were made as follows, unless noted: active = hit-call score of the fitted dose curve at least 0.9, where 1 is the maximum; inactive = score below 0.9.

Key:
[1] = target: Myc proto-oncogene protein (Homo sapiens) (UniProt P01106); test: ATG_Myc_CIS: Attagene CIS-FACTORIAL HepG2 Assay for human Myelocytomatosis (Myc) Proto-Oncogene Transcription Factor (AID 2282990); details: HepG2, Attagene cis-reporter transcription factor activity; actives raise or lower the signal
Procedure, shortened: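 Multiplexed cis-reporter transcription in HepG2 cells after 24 h chemical treatment. Reporter mRNA measured by RT-PCR and capillary electrophoresis fluorescence; activity fitted bidirectionally against DMSO control.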

[2] = ATG_NF_kB_CIS: Attagene CIS-FACTORIAL HepG2 Assay for human Nuclear Factor Kappa B (NF-kB) (AID 2282991); details: HepG2 Attagene cis-factorial NF-kB reporter mRNA; actives raise or lower the signal
Procedure, shortened: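 Endogenous transcription factor activity in HepG2 was captured via cis-regulated reporter constructs; after 24 h dosing, reporter mRNA was reverse-transcribed, amplified, fluorescently labelled and sized by capillary electrophoresis, with activity fitted bidirectionally relative to DMSO.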

[3] = ATG_NRF2_ARE_CIS: Attagene CIS-FACTORIAL HepG2 Assay for human Nuclear Factor Erythroid 2 Related Factor 2 (NFR2) response to Antioxidant Response Elements (ARE) (AID 2282992); details: HepG2 Attagene ARE/NRF2 reporter, transcription factor activity; actives raise or lower the signal
Procedure, shortened: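 Endogenous transcription factor activity read out as reporter transcript levels (RT-PCR plus capillary electrophoresis, fluorescence) in transiently transfected HepG2 cells. Measured at 24 h after dosing; gain or loss of signal fitted versus DMSO.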

[4] = target: Cellular tumor antigen p53 (Homo sapiens) (UniProt P04637); test: ATG_p53_CIS: Attagene CIS-FACTORIAL HepG2 Assay for human p53 Transcription Factor (AID 2282994); details: HepG2 p53 cis-element reporter, Attagene mRNA; actives raise or lower the signal
Procedure, shortened: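 Endogenous p53 activity read in transiently transfected HepG2 from a cis-element-driven reporter transcript after 24 h exposure. RNA reverse-transcribed, PCR-amplified, fluorescently labelled and sized by capillary electrophoresis; gain or loss fitted against DMSO baseline.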

[5] = BSK_3C_uPAR: BioMAP Diversity Plus: 3C Assay for Urokinase-type plasminogen activator receptor (uPAR) Biomarker Activity (AID 2282998); details: BioMAP 3C HUVEC, uPAR biomarker ELISA; actives raise or lower the signal
Procedure, shortened: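 Cell-surface uPAR on HUVEC (3C system) read by ELISA at 24 h post-treatment, with DMSO as baseline and fitting in both directions. Parallel cultures stained with SRB to flag overt cytotoxicity.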

[6] = BSK_3C_VCAM1: BioMAP Diversity Plus: 3C Assay for Vascular cell adhesion molecule 1 (VCAM1) Biomarker Activity (AID 2282999); details: BioMAP 3C HUVEC, VCAM1 ELISA, cytokine-stimulated; actives raise or lower the signal
Procedure, shortened: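 Vascular primary endothelium (human umbilical vein) was exposed to chemicals and assayed 24 h later. VCAM-1 levels came from ELISA, with DMSO serving as baseline for bidirectional fitting.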

[7] = BSK_4H_Eotaxin3: BioMAP Diversity Plus: 4H Assay for Eotaxin 3 Biomarker Activity (AID 2283000); details: primary human endothelial cells (HUVEC); actives raise or lower the signal
Procedure, shortened: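 Eotaxin-3 (CCL26) levels were measured by ELISA in HUVEC primary cultures 24 h post-dosing. Gain or loss of signal was fitted in both directions, with DMSO serving as baseline and negative control.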

[8] = target: human Peroxisome Proliferator-activated Receptor alpha (PPARa), PPARA (gene 5465) (UniProt Q07869); test: ATG_PPARa_TRANS: Attagene TRANS-FACTORIAL HepG2 Assay for human Peroxisome Proliferator-activated Receptor alpha (PPARa) (AID 2283001; active = hit-call score of the fitted dose curve at least 0.9, where 1 is the maximum;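 as to AC50: potency for gain of reporter signal over DMSO so agonist or activator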)
Procedure, shortened: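 Exposure: 24 h, transiently transfected HepG2 cells. Endpoint: GAL4-UAS reporter mRNA, RT-PCR with capillary electrophoresis fluorescence. Baseline: DMSO; increases fitted.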

[9] = target: human Peroxisome Proliferator-activated Receptor delta (PPARd), PPARD (gene 5467) (UniProt Q03181); test: ATG_PPARd_TRANS: Attagene TRANS-FACTORIAL HepG2 Assay for human Peroxisome Proliferator-activated Receptor delta (PPARd) (AID 2283002; active = hit-call score of the fitted dose curve at least 0.9, where 1 is the maximum)
Procedure, shortened: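 Multiplexed trans-activation format: HepG2 liver cells expressing exogenous NR-Gal4 chimeras and GAL4-UAS reporters were exposed for 24 h. Reporter mRNA was detected by RT-PCR with capillary electrophoresis fluorescence; activity fitted as gain of signal relative to DMSO.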

[10] = read-out: Intercellular Adhesion Molecule 1 (ICAM1), ICAM1 (gene 3383); test: BSK_3C_ICAM1: BioMAP Diversity Plus: 3C Assay for Intercellular Adhesion Molecule 1 (ICAM1) Biomarker Activity (AID 2283003); details: primary human endothelial cells (HUVEC); actives raise or lower the signal
Procedure, shortened: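 ELISA read-out of ICAM-1; HUVEC (primary human), 3C system, 24 h post-dosing; bidirectional fit vs DMSO baseline.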

[11] = target: Retinoic acid receptor alpha (Homo sapiens) (UniProt P10276); test: ATG_RARa_TRANS: Attagene TRANS-FACTORIAL HepG2 Assay for human Retinoic Acid Receptor alpha (RARa) (AID 2283005; active = hit-call score of the fitted dose curve at least 0.9, where 1 is the maximum)
Procedure, shortened: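 HepG2 cells transiently transfected with multiple reporter units expressing chimeric RARα-GAL4 fusion, with GAL4-UAS-driven reporters. After 24 h compound exposure, reporter mRNA induction quantified by RT-PCR and capillary electrophoresis with fluorescent labeling; gain-of-signal fitted relative to DMSO control.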

[12] = BSK_3C_Proliferation: Cell Proliferation Assessment in the BioMAP Diversity Plus: 3C Assay (AID 2283006); details: primary human endothelial cells (HUVEC);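 also: potency may reflect either rise or fall in cell number versus DMSO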
Procedure, shortened: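 HUVEC, sub-confluent; 48 h chemical exposure; 10% TCA fix, 0.1% SRB stain, A560 total protein. Gain or loss of signal fitted both directions vs DMSO control.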

[13] = target: Nuclear receptor subfamily 1 group I member 2 (Homo sapiens) (UniProt O75469); test: ATG_PXR_TRANS: Attagene TRANS-FACTORIAL HepG2 Assay for human Pregnane X Receptor (PXR) (AID 2283008; active = hit-call score of the fitted dose curve at least 0.9, where 1 is the maximum)
Procedure, shortened: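 Transactivation by exogenous PXR–GAL4 fusion measured as reporter transcript induction after 24 h compound treatment of transfected human HepG2 cells. Read-out via RT-PCR and capillary electrophoresis of labelled fragments, fitted upward relative to DMSO.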

[14] = target: human Retinoic Acid Receptor gamma (RARg), RARG (gene 5916) (UniProt P13631); test: ATG_RARg_TRANS: Attagene TRANS-FACTORIAL HepG2 Assay for human Retinoic Acid Receptor gamma (RARg) (AID 2283009; active = hit-call score of the fitted dose curve at least 0.9, where 1 is the maximum)
Procedure, shortened: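 Readout: reporter transcript levels via RT-PCR, 6-FAM primer-extension labelling, HpaI digestion and capillary electrophoresis. Cells: HepG2 carrying transfected RARg-GAL4 chimera plus UAS reporter set. Dosing 24 h; DMSO negative control.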

[15] = target: human RAR-related Orphan Receptor beta (RORb), RORB (gene 6096) (UniProt Q92753); test: ATG_RORb_TRANS: Attagene TRANS-FACTORIAL HepG2 Assay for human RAR-related Orphan Receptor beta (RORb) (AID 2283010; active = hit-call score of the fitted dose curve at least 0.9, where 1 is the maximum)
Procedure, shortened: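 HepG2, transient MRTU transfection (GAL4-UAS reporters, exogenous NR-Gal4 chimeras); 24 h compound exposure; total RNA → RT-PCR → 6-FAM primer extension → HpaI digest → CE fluorescence. Positive direction vs DMSO baseline.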

[16] = ATG_Oct_MLP_CIS: Attagene CIS-FACTORIAL HepG2 Assay for human Octamer-Binding Transcription Factor (Oct) (AID 2282993); details: HepG2 Attagene cis-factorial Oct reporter, mRNA; actives raise or lower the signal
Procedure, shortened: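 Readout is reporter transcript level from RT-PCR with fluorescent primer extension and capillary electrophoresis, fitted in both directions against DMSO. Transfected HepG2 reporter units report endogenous factor activity after 24 h dosing.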

[17] = target: Peroxisome proliferator-activated receptor gamma (Homo sapiens) (UniProt P37231); test: ATG_PPARg_TRANS: Attagene TRANS-FACTORIAL HepG2 Assay for human Peroxisome Proliferator-activated Receptor-gamma (PPARg) (AID 2283007; active = hit-call score of the fitted dose curve at least 0.9, where 1 is the maximum)
Procedure, shortened: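 A TRANS-format multiplexed reporter assay measures activity of an exogenous chimeric NR-Gal4 protein in HepG2 cells. After 24 h of chemical exposure, reporter transcripts are amplified, fluorescently labelled and sized by capillary electrophoresis, with gain of signal scored against DMSO.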

[18] = target: human RAR-related Orphan Receptor gamma (RORg), RORC (gene 6097) (UniProt P51449); test: ATG_RORg_TRANS: Attagene TRANS-FACTORIAL HepG2 Assay for human RAR-related Orphan Receptor gamma (RORg) (AID 2283011; active = hit-call score of the fitted dose curve at least 0.9, where 1 is the maximum)
Procedure, shortened: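 HepG2 cells transiently transfected with GAL4-UAS reporter units and chimeric RORg-Gal4 construct; after 24 h chemical exposure, reporter mRNA measured by RT-PCR with fluorescent capillary electrophoresis, gain of signal fitted against DMSO.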

[19] = target: human Retinoic Acid Receptor beta (RARb), RARB (gene 5915) (UniProt P10826); test: ATG_RARb_TRANS: Attagene TRANS-FACTORIAL HepG2 Assay for human Retinoic Acid Receptor beta (AID 2283004; active = hit-call score of the fitted dose curve at least 0.9, where 1 is the maximum)
Procedure, shortened: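 HepG2 cells were transiently transfected with GAL4-UAS reporter units that report activity of exogenous chimeric NR-Gal4 proteins, then exposed to compound for 24 h. Reporter mRNA was quantified by RT-PCR with capillary electrophoresis fluorescence, as gain of signal over DMSO.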

[20] = BSK_3C_TissueFactor: BioMAP Diversity Plus: 3C Assay for Tissue Factor Biomarker Activity (AID 2282997); details: BioMAP 3C HUVEC, tissue factor biomarker readout; actives raise or lower the signal
Procedure, shortened: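 Tissue Factor measured by ELISA, 24 h after treatment of primary HUVEC in the BioMAP 3C setting.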

Measured: AC50

Chain of Myc proto-oncogene protein (Homo sapiens) (P01106 whole entry, looked up): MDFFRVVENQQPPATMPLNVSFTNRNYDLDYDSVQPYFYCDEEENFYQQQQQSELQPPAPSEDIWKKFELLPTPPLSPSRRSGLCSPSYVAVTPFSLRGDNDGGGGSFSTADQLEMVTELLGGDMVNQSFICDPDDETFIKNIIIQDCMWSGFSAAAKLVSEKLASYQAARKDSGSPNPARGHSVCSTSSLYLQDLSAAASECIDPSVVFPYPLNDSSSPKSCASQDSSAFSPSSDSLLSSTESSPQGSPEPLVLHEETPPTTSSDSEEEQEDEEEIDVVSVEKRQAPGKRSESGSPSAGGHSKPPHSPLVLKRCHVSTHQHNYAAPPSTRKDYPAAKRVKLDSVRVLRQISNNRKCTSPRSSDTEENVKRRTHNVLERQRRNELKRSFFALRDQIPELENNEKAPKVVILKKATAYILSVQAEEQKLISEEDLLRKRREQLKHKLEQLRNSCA
Chain of human RAR-related Orphan Receptor gamma (RORg), RORC (gene 6097) (P51449 whole entry, looked up, the tested form may be a part): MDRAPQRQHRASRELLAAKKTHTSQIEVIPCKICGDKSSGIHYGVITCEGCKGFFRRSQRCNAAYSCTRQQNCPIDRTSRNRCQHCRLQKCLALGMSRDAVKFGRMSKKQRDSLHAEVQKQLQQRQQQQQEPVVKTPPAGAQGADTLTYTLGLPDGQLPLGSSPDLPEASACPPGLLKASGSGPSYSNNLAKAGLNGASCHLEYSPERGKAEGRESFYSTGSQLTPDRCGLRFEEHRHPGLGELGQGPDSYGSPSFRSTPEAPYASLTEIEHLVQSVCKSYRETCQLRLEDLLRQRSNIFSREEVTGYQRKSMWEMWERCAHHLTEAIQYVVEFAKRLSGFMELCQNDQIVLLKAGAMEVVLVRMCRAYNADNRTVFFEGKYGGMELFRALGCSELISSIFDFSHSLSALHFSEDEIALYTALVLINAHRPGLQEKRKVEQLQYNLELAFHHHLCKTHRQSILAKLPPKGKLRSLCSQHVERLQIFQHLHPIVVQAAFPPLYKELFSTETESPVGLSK
Chain of human Peroxisome Proliferator-activated Receptor delta (PPARd), PPARD (gene 5467) (Q03181 whole entry, looked up, the tested form may be a part): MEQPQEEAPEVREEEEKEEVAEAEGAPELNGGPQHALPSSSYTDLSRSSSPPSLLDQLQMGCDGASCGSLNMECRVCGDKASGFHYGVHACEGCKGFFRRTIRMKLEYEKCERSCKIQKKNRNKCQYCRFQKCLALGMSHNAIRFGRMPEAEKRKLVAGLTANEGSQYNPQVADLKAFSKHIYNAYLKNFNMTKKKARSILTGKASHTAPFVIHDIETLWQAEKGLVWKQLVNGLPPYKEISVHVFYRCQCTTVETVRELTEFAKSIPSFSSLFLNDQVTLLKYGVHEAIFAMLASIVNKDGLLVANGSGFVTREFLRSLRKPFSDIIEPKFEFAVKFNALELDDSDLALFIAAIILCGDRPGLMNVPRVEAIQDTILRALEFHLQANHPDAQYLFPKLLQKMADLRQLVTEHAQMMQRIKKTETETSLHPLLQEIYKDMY
Chain of Nuclear receptor subfamily 1 group I member 2 (Homo sapiens) (O75469 whole entry, looked up, the tested form may be a part): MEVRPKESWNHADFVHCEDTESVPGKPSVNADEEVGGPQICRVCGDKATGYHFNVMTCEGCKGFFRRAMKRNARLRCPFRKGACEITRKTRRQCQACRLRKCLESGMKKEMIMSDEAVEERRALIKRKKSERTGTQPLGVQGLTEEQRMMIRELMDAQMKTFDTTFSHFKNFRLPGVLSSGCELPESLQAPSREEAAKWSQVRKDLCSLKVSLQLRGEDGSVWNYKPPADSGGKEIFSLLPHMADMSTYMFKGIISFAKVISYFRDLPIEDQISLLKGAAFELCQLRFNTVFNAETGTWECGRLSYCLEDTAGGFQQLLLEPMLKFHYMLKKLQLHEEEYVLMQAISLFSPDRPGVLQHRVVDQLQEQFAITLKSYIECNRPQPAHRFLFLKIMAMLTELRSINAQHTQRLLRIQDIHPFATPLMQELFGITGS
Chain of Peroxisome proliferator-activated receptor gamma (Homo sapiens) (P37231 whole entry, looked up, the tested form may be a part): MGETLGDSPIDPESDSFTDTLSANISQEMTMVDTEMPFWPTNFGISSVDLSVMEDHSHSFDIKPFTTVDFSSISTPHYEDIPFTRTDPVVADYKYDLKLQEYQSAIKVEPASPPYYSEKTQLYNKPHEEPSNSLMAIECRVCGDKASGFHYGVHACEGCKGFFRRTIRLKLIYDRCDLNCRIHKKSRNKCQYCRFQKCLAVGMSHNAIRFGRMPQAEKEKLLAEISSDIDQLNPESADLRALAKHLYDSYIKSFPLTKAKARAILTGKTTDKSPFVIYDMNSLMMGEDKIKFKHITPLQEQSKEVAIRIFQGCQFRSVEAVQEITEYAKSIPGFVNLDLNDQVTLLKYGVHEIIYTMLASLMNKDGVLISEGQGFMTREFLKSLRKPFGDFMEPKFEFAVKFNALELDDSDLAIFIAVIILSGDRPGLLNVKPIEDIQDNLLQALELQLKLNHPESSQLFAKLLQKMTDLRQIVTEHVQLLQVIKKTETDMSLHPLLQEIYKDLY
Chain of human Retinoic Acid Receptor gamma (RARg), RARG (gene 5916) (P13631 whole entry, looked up, the tested form may be a part): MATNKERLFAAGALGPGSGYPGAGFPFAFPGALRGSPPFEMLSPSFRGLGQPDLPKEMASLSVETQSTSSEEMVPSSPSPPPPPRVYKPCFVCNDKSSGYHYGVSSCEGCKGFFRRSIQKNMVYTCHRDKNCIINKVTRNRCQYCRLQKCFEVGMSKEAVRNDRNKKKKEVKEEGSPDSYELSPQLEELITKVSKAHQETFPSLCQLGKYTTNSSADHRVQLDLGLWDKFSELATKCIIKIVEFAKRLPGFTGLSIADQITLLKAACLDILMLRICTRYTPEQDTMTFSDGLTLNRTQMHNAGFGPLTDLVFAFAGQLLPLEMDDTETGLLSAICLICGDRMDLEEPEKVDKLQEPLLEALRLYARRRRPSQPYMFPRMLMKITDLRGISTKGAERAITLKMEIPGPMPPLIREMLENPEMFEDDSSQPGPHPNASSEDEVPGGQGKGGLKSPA
Chain of human Peroxisome Proliferator-activated Receptor alpha (PPARa), PPARA (gene 5465) (Q07869 whole entry, looked up, the tested form may be a part): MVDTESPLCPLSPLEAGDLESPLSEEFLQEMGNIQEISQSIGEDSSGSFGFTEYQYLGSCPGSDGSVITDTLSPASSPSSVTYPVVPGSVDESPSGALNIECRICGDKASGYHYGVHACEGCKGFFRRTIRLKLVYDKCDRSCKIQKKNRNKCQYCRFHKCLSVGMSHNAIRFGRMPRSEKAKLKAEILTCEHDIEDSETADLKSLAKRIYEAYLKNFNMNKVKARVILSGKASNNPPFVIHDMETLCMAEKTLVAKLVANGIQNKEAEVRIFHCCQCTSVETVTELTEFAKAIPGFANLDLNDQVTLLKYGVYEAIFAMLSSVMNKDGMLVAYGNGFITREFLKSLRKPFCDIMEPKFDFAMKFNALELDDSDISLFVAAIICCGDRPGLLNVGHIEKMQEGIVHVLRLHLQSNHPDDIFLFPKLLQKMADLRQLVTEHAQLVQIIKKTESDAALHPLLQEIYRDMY
Chain of Cellular tumor antigen p53 (Homo sapiens) (P04637 whole entry, looked up): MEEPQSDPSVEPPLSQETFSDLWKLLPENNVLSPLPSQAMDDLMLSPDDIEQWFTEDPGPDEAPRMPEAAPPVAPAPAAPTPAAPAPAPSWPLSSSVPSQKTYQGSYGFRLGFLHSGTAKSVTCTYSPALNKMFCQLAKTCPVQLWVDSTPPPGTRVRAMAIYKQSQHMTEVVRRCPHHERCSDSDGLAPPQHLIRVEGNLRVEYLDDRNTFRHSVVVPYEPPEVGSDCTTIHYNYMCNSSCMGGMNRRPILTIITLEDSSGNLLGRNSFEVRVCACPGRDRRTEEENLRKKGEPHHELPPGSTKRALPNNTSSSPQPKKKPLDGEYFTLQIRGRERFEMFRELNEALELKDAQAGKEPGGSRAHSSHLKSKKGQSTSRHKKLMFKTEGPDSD
Chain of human RAR-related Orphan Receptor beta (RORb), RORB (gene 6096) (Q92753 whole entry, looked up, the tested form may be a part): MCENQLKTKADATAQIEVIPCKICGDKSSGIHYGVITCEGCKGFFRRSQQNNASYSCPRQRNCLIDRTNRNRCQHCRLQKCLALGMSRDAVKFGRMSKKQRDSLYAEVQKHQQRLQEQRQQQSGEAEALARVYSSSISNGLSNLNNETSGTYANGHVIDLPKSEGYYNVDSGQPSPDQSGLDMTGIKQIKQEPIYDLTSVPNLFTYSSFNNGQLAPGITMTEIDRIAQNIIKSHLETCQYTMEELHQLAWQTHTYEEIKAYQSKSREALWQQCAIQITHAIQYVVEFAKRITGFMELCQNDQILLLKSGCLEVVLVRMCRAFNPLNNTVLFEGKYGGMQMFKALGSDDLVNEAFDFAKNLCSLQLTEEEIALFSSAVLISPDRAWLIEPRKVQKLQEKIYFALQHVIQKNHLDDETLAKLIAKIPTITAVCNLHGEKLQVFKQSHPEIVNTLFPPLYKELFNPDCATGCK
Chain of Retinoic acid receptor alpha (Homo sapiens) (P10276 whole entry, looked up, the tested form may be a part): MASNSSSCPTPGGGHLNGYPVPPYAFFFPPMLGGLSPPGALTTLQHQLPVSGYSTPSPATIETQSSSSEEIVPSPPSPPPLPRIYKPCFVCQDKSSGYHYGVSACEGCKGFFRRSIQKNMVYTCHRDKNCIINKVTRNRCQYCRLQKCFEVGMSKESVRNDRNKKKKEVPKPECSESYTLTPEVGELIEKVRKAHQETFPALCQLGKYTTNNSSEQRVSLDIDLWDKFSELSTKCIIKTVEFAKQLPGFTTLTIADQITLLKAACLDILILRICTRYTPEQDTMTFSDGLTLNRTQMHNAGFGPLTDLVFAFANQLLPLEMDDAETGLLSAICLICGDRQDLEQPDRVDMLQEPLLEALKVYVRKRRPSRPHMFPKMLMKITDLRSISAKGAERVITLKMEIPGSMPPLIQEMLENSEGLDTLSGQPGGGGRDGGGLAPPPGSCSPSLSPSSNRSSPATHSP

O=C(CC(=O)C(F)(F)C(F)(F)C(F)(F)F)c1cccs1
active: [3] 12.9 µM and 20.2 µM | [5] 46.7 µM and 30 µM | [6] 45.3 µM and 48.7 µM | [7] 34.6 µM and 39.1 µM | [8] 13.3 µM and 14.1 µM | [10] 46.2 µM and 50 µM | [12] 15.1 µM and 16.5 µM | [13] 13.9 µM
inactive: [1] | [2] | [4] | [9] | [11] | [13] | [14] | [15]

CCO[Si](CCC1CCC2OC2C1)(OCC)OCC (centres undefined)
inactive: [1] | [2] | [3] | [16] | [8] | [9] | [11] | [17] | [18]

CC(C)C=O
not listed: [3] | [5] | [6] | [7] | [10] | [12] | [20]
inactive: all other assays above

CCCCCCCCCCCCCC[n+]1ccccc1
inactive: [1] | [2] | [4] | [9] | [19] | [11] | [13] | [14]
active: [3] 172 nM | [8] 177 µM | [17] 13.6 µM

CCCCCCCC(OC)OC
inactive: [1] | [2] | [3] | [4] | [9] | [18]

O=C(O)CN(CCCN(CC(=O)O)CC(=O)O)CC(=O)O
inactive: [1] | [2] | [4] | [8] | [9] | [19] | [11] | [14] | [15] | [18]
active: [3] 6540 nM

Oc1c(Cl)cc(Cl)cc1Sc1cc(Cl)cc(Cl)c1O
active: [16] 3.57 µM | [20] 22.2 µM and 21 µM | [5] 3.97 µM and 7.82 µM | [6] 31.3 µM and 28.6 µM | [7] 22.2 µM and 18.5 µM | [8] 11.1 µM | [10] 33.5 µM and 34.8 µM | [12] 5.56 µM and 4.63 µM | [17] 2.69 µM | [13] 1.9 µM
inactive: [1] | [4] | [9] | [14] | [15] | [18]

CN(C)c1ccc(C(=C2C=CC(=[N+](C)C)C=C2)c2ccccc2)cc1
inactive: [16] | [9] | [18]
active: [2] 933 nM and 1.85 µM | [3] 474 nM and 475 nM | [16] 2.27 µM | [4] 1.61 µM and 2.64 µM | [20] 15.2 nM | [5] 14.1 nM | [6] 27.3 nM | [7] 8.2 nM | [10] 337 nM | [12] 24.8 nM | [13] 3.02 µM

CS(=O)(=O)c1ccc([C@@H](CC2CCCC2)C(=O)Nc2cnccn2)cc1Cl
inactive: [4] | [20] | [5] | [6] | [7] | [8] | [9] | [10] | [17]
active: [1] 165 µM | [16] 122 µM | [12] 31600 nM | [13] 3.42 µM
